# A selection: hits, their analogues and other compounds. The true share with any hit is near 6.6%.
# NADH enzymes = blocks coupling enzymes of NAD/NADH assays; coupled PK/LDH NADH assays, four targets; IC50, µM (series often up to 10 µM), inactives show top-dose inhibition; hit rate 0.02% among 65,000; AID 774;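 active means single-dose screening hits from any of four coupled enzyme assays that gave an IC50 when retested across doses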;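 further: the DPM-DC format reads NADH fluorescence rather than 340 nm absorbance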
# Spn PMK inh = blocks S. pneumoniae phosphomevalonate kinase; purified PMK, PK/LDH-coupled NADH absorbance 340 nm; inhibition, % at 10 µM; hit rate 0.49% among 65,000;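 active means top-ranked compounds by inhibition in the single 10 µM screen, taking a fixed number of the strongest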;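 further: 0% = full reaction with DMSO carrier and 100% = background rate without enzyme reaction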
# Spn MK inh = blocks S. pneumoniae mevalonate kinase; inhibition, % at 10 µM; AID 555; purified MK, PK/LDH-coupled NADH absorbance 340 nm; hit rate 0.48% among 65,000;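 active means ranked among the strongest by inhibition in the single 10 µM screen, a fixed top-ranked set picked for dose follow-up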
# Autofluor 339 = intrinsic fluorescence of library compounds, ex339/em460 – biochemical, MLSMR library, data from DPM-DC assay, artefact control, profiling panel; hit rate 5.5% among 65,000; fluorescence fold increase at 10 µM; compound autofluorescence, ex339/em460 nm, NADH buffer; active compounds read high; 1 = no-compound wells, NADH background;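 active means at 10 µM, mean starting fluorescence two-fold or more over control wells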;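 further: signal is the first read of a kinetic run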
# Spn DPM-DC inh = blocks S. pneumoniae diphosphomevalonate decarboxylase. AID 556. hit rate 0.49% among 65,000. purified DPM-DC, PK/LDH coupled NADH fluorescence. calls only at 10 µM;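 active means the 320 compounds with the highest percent inhibition in the single-dose primary screen, excluding strongly autofluorescent ones, cut at about 32% in these data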;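 further: kinetic rate of NADH fluorescence loss reporting ADP formed by the decarboxylase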
# * marks the source's active call; other numbers are inactive results; i = inactive; . = not tested or not shown; + = active, no number.
SMILES,NADH enzymes,Spn PMK inh,Spn MK inh,Autofluor 339,Spn DPM-DC inh
COc1ccccc1NS(=O)(=O)c1cccc2cccnc12,26.0%,5.0,51.0*,1.13,i
CCC(C)n1c(-c2cccs2)nc2nc3ccccc3nc21 (stereo unspecified),2.0%,2.0,2.0,3.94*,.
COc1cc(-c2nnc(-c3ccc(S(=O)(=O)c4ccccc4)cc3)o2)cc(OC)c1OC,11.0%,13.0,8.0,3.74*,.
COC(=O)c1[nH]c2ccc(C)cc2c1NC(=O)CN1CCC(C)CC1,4.0%,0.0,9.0,1.83,i
O=C(Nc1ccc(-c2nc3ncccc3o2)cc1)c1ccco1,20.0%,5.0,11.0,2.6*,+
Cc1ccc2oc(-c3ccc(NC(=O)CC(C)C)cc3)nc2c1,3.0%,4.0,2.0,2.2*,.
CC(=O)c1c(C)[nH]c(C(=O)OCn2nnc3ccccc3c2=O)c1C,7.0%,20.0,0.0,0.99,i
NS(=O)(=O)c1ccc(NC(=O)COC(=O)CCNC(=O)NC23CC4CC(CC(C4)C2)C3)cc1,3.0%,0.0,9.0,1.11,i
COc1cc2[nH]c3c(=O)n(CCN(C(C)C)C(C)C)cnc3c2cc1OC,3.0%,9.0,0.0,2.45*,.
Cc1ccc(-c2cc(-c3ccc(Cl)cc3)c(C#N)c(N)n2)o1,7.0%,0.0,13.0,3.83*,.
COC(=O)c1[nH]c2ccc(C)cc2c1NC(=O)CN1CCN(c2ccc(F)cc2)CC1,9.0%,8.0,8.0,2.23*,i
COC(=O)c1ccccc1NC(=O)CN(C)S(=O)(=O)c1cc(C)ccc1OC,7.0%,9.0,10.0,1.04,i
CC(=O)Nc1ccc2oc(-c3cc(F)c(F)cc3Cl)nc2c1,4.0%,2.0,6.0,3.81*,.
CC(=O)NCCn1c(SCc2ccccc2F)nc2ccccc2c1=O,5.0%,13.0,2.0,1.07,i
O=C(Nc1ccc(N2CCOCC2)c(Cl)c1)c1ncn[nH]1,6.0%,11.0,6.0,1.06,i
CCc1nc(N2CCOCC2)c(C#N)c2c1CCCC2,1.0%,2.0,0.0,2.02*,i
Cc1ccc2[nH]c(=O)c3cc(C(=O)N(C)Cc4ccco4)sc3c2c1,3.0%,6.0,0.0,2.21*,.
CC(=O)Nc1cccc(NC(=O)c2oc3ccccc3c2C)c1,1.0%,0.0,11.0,1.06,i
CCOc1ccc(-n2ccnc2SCC(=O)NCc2ccc3c(c2)OCO3)cc1,3.0%,8.0,0.0,1.07,i
Cc1noc(/C=C/N(C)C)c1S(=O)(=O)N1CCCC(C(=O)NCc2ccccc2Cl)C1 (stereo unspecified),4.0%,9.0,2.0,1.02,i
CCOc1ccc(CCNC(=O)Cc2nn[nH]n2)cc1OCC,3.0%,10.0,0.0,1.1,i
COc1ccc(C(O)Cn2c(=N)n(CCCN(C)C)c3ccccc32)cc1 (stereo unspecified),8.0%,8.0,0.0,0.99,+
O=C(COC(=O)COc1ccc(Nc2ccccc2)cc1)NCc1ccco1,6.0%,12.0,7.0,1.01,i
COc1ccc(OCC(O)CN2C(=O)NC(C)(C)C2=O)cc1 (stereo unspecified),4.0%,5.0,4.0,1.06,i
Cc1ccc2oc(=O)c3cc(C(=O)N4CCN(c5ncccn5)CC4)sc3c2c1,11.0%,17.0,5.0,2.07*,.
SMILES,NADH enzymes,Spn PMK inh,Spn MK inh,Autofluor 339,Spn DPM-DC inh
c1nc(NCCN2CCOCC2)c2sc3nc(N4CCOCC4)c4c(c3c2n1)CCC4,5.0%,0.0,10.0,2.29*,.
Cn1c(=O)c2c(-c3ccccc3)n3c4ccccc4ncc3c2n(C)c1=O,7.0%,6.0,7.0,3.86*,.
CCC(C)Sc1nnc(Cc2cc(=O)[nH]c(=O)[nH]2)n1-c1ccc(F)cc1 (stereo unspecified),4.0%,7.0,6.0,1.08,i
Cc1ccc(C)c(N2CCN(C(=O)CN(C)S(=O)(=O)c3cnc[nH]3)CC2)c1,1.0%,2.0,0.0,1.07,i
O=C(COc1ccc(Cl)cc1)Nc1ccc2oc(-c3ccncc3)nc2c1,9.0%,13.0,4.0,4.79*,.
CCOC(=O)N1CCN(C(=O)COc2ccc3c(c2)C(=O)CC2(CCN(C(C)=O)CC2)O3)CC1,7.0%,14.0,0.0,5.05*,.
CCOC(=O)c1cn2c3c(c(F)c(F)c(F)c3c1=O)SC(N1CCCC1)=N2,4.0%,4.0,4.0,2.66*,i
Cc1ccc(S(=O)(=O)n2nc(-c3ccc(Cl)cc3)nc2NCc2ccco2)cc1,0.0%,1.0,0.0,1.17,i
Oc1ccc(CN2CCCCC2)nc1-c1ccccc1,5.0%,0.0,0.0,3.29*,i
CN(C)c1cc(NC(=O)CN2CCOCC2)c2ccccc2n1,3.0%,0.0,4.0,1.77,.

# Screening data as filed in PubChem.
